This is a sample that favours compounds with a hit; in the whole collection about 3.7% have one here.
B2AR arrestin ag: beta-arrestin recruitment by human beta2-adrenergic receptor ligands; 44,000 tested, under 10 active; HTLA Tango cells, beta-arrestin recruitment, luciferase luminescence, 18 h; P07550; Potency, µM (series often up to 46.1 µM), actives largely listed as activators; AID 1347077
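Receptor–beta-arrestin recruitment read by tTA-responsive luciferase: compound titrations (up to 46 µM) incubated 18 h with Tango cells, then luminescent substrate 15 min at room temperature. Concentration-response fits classified by r2, efficacy and activity.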
HTT-AS act: HTT-AS promoter activation | HEK293 HTT-AS promoter firefly luciferase reporter, 24 h; response scale: percent change from vehicle, -100% = no light | Potency, µM (top dose mostly 57.5 µM), most hits filed as activators | 48,000 compounds, 0.24% hits | AID 1508624; further: nearly all actives have a fitted effect of over 55% in size
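Quantitative HTS used concentration series of up to 57.5 uM final on HEK293 luciferase reporter cells, 24 h at 37 degrees C. Readout was Dual-Glo firefly luminescence.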
GALK inh: inhibits human galactokinase | P51570 | recombinant GALK, Kinase-Glo ATP luminescence, 1 h | Potency, µM (top dose mostly 57.5 µM), most hits filed as inhibitors | 44,000 tested, under 10 active | AID 1347072
Target sequence (P51570 whole entry, looked up): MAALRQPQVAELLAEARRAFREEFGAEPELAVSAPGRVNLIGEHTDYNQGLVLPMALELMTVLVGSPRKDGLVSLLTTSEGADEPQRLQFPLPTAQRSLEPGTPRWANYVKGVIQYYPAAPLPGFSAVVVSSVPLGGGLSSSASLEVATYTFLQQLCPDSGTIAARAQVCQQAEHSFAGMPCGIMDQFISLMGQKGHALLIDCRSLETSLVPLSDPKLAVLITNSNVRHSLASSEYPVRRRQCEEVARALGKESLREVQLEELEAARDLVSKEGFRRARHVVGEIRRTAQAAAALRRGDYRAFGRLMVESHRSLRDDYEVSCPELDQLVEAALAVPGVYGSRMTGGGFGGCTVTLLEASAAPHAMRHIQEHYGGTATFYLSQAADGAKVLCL
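Human GALK (5 nM) was incubated with 35 uM ATP and 100 uM galactose in 20 mM HEPES pH 8.0 with MgCl2, NaCl, DTT and BSA for 1 h at room temperature. Remaining ATP was measured by Kinase-Glo Plus luminescence.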
GPR32 ag: activates human resolvin D1 receptor GPR32. O75388. CHO-K1 GPR32 beta-arrestin PathHunter luminescence, 90 min; zero percent set by DMSO-only wells. activation, % at 76.9 µM. 48,000 compounds, 2.5% hits. AID 1346428;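 active means activation of at least 60% and not above a set upper limit, about 1 call in 100 departs from these limits; inconclusive means activation of 40% to 60%, or above that upper limit; inactive means activation under 40%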
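Cells are plated overnight, treated with compounds in DMSO for 90 minutes at 37 °C, and developed with PathHunter detection reagent for 1 hour before luminescence is read; signal reflects beta-arrestin binding to GPR32 in engineered CHO-K1 cells.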
HTT promoter inh: HTT promoter inhibition | HEK293 HTT promoter firefly luciferase reporter, 24 h | AID 1508623 | Potency, µM (series often up to 57.5 µM), most hits filed as inhibitors | 48,000 compounds, 0.93% hits; further: nearly all actives have a fitted effect of over 50% in size
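Luminescence was read after Dual-Glo reagent and a 10 min room-temperature incubation. Values were normalized to vehicle (0% activity) and zero RLU (-100% activity). Reporter HEK293 cells had been exposed to compounds (up to 57.5 uM final) for 24 h.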
PTAP-TSG101 blk: blocks PTAP binding to human TSG101, validation; Fluorescence polarization, FITC-PTAP peptide/Tsg101, 20 min; AID 1347069; 44,000 tested, under 10 active; Potency, µM (titrated, usually from 115 µM), usual class: inhibitors; Q99816
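Fluorescence polarization: Tsg101 binding domain (10 uM final) in 10 mM HEPES pH 7.5, 0.15 M NaCl, 0.01% Tween 20, 3 mM EDTA, 0.1 mM TCEP; compounds pinned; FITC-PTAP peptide 50 nM final; 20 min, r.t.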
Numbers stand for hits; - = inactive; ? = inconclusive; . = no result shown; ! = not confirmed by another sample; [ ] = remark or other dose. Unless noted, the call rests on the fitted dose curve; in most records, active means well fitted curve in the direction sought with a large enough effect; inconclusive means small, poorly fitted or top-dose-only effect, or another doubt; inactive means no such curve, though single readings can be large; an effect the other way counts as inactive or inconclusive.

SMILES	B2AR arrestin ag	HTT-AS act	GALK inh	GPR32 ag	HTT promoter inh	PTAP-TSG101 blk
O=C(CCNS(=O)(=O)c1ccc2c(c1)CCN2C(=O)C1CC1)N1CCN(c2cccc(C(F)(F)F)c2)CC1	-	-	-	73.7	28.2µM	-
CC1=C(C(=O)Nc2ccc(Cl)cc2)C(c2ccc(C(F)(F)F)cc2)n2nnnc2N1 (stereo not drawn)	-	-	-	65	-	-
Cc1ccc(C(=O)Nc2cccc3cccnc23)cc1Cl	-	8.91µM	-	-	-	-
OC1(c2ccccc2)CCNCC1	.	-	.	-	-	.
Cc1ccc(NC(=O)C2CCCN2S(=O)(=O)c2ccc3c(c2)n(C)c(=O)c(=O)n3C)cc1 (stereo not drawn)	-	-	-	-	-	-
CCOC(=O)Oc1ccc(CCNC(=O)[C@H](CCSC)NC(C)=O)cc1OC(=O)OCC	.	-	.	?	-	.
CCC(=O)N1CCc2cc(S(=O)(=O)CCC(=O)N3CCN(c4cccc(C)c4)C(C)C3)ccc21 (stereo not drawn)	-	-	-	66.0	-	-
CS(=O)(=O)c1ncc(Cl)c(C(=O)Nc2c(C(=O)Nc3ccccc3)oc3ccccc23)n1	-	-	-	-	-	-
CCS(=O)(=O)c1ncc(Cl)c(C(=O)N(Cc2ccccc2)c2ccc(OC)cc2)n1	-	-	-	-	16µM	-
O=C(NCCc1csc(-c2cccnc2)n1)c1cccc(C(F)(F)F)c1	-	-	-	68	?	-
O=C(CSc1nccn1Cc1ccco1)Nc1cccc(F)c1	-	-	-	-	-	-
Cc1cccc(-n2ncc3c(Nc4ccc(C)c(Cl)c4)ncnc32)c1	-	-	-	74	-	-
O=C(COc1ccc(Br)cc1Cl)Nc1ncn[nH]1	-	8.9µM	-	-	-	-
Cc1ccc(NC(=O)Cc2ccc(-n3c(C)nc4cccnc43)cc2)c(Cl)c1	-	-	-	-	8.9µM	-
CCc1ccccc1NC(=O)C1CCN(C2=NS(=O)(=O)C(c3ccc(C)c(C)c3)=C2C)CC1	-	-	-	89	?	-
c1ccc(-n2ncc3c(NC4CCCC4)ncnc32)cc1	-	?	-	-	-	-
CCc1ccc(OCC(=O)Nc2ncn[nH]2)c(Br)c1	-	25µM	-	-	-	-
CCOC(=O)N[C@@H]1CC[C@@H]2[C@@H](C1)C[C@H]1C(=O)O[C@H](C)[C@H]1[C@@H]2C=Cc1ccc(-c2cccc(F)c2)cn1	.	-	.	.	?	.
COc1cc(C=C2CCC/C(=C\c3ccc(O)c(OC)c3)C2=O)ccc1O	.	-	.	-	?	.
O=C(Nc1ccc(Br)cc1)C1CCCN(S(=O)(=O)c2ccc(Br)s2)C1 (stereo not drawn)	-	-	-	81.9	-	-
Cc1ccc(CNCc2c(C(=O)O)n(Cc3ccc(C)cc3)c3cc(C)ccc23)cc1	-	-	-	98	?	-
Cn1c(NCc2ccccc2F)nc2ccccc21	-	5µM	-	-	-	-
Cc1cccc(NC(=O)CCCn2c(C)c3cnn(-c4ccccc4)c(=O)c3c2C)c1C	-	-	-	-	-	-
Cc1cccc(-c2nnc(SCCC(=O)O)o2)c1	-	-	-	-	0.25µM	-
NS(=O)(=O)c1cc2c(cc1Cl)CN(C1CCCCC1)C2=O	.	-	.	-	-	.
SMILES	B2AR arrestin ag	HTT-AS act	GALK inh	GPR32 ag	HTT promoter inh	PTAP-TSG101 blk
COc1ccc(C(=O)NCCc2sc(-c3cccc(F)c3)nc2C)cc1	-	-	-	67	-	-
CCC1=C(c2ccc(C)cc2)S(=O)(=O)N=C1N1CCC(C(=O)NCc2ccc(C)cc2)CC1	-	-	-	-	?	-
CN(C)CC=CC(=O)Nc1cc2c(Nc3ccc(F)c(Cl)c3)ncnc2cc1O[C@H]1CCOC1	.	-	.	.	?	.
CC(C)(C)c1cc(C(C)(C)C)c(NC(=O)c2c[nH]c3ccccc3c2=O)cc1O	.	-	.	.	-	.
Cc1n[nH]c(C)c1CCc1nc2c3ccccc3nc(SCC(=O)Nc3ccc(F)cc3)n2n1	-	-	-	72	-	-
COc1ccc(NC(=O)c2cccn2-c2nnc(N3CCCCC3)s2)c(OC)c1	-	-	-	-	-	-
CCC(=O)C1=C(c2ccc(C)cc2)N(C(=O)CC)n2c(nnc2C2CCCCC2)S1	-	-	-	-	-	-
OCCN(CCO)c1nc(N2CCCCC2)c2nc(N(CCO)CCO)nc(N3CCCCC3)c2n1	.	-	.	108.1!	-	.
CCCOc1ccc(-c2nc3ccc(Br)cc3c(=O)o2)cc1	-	-	-	-	-	-
Cc1cccc(C)c1NC(=O)CSc1nc2ccccc2c2nc(CCc3c(C)n[nH]c3C)nn12	-	-	-	-	-	-
CCOC(=O)[C@@H](N)Cc1ccc(-c2cc(O[C@H](c3ccc(Cl)cc3-n3ccc(C)n3)C(F)(F)F)nc(N)n2)cc1	.	-	.	.	-	.
CCc1ccc(NC(=O)c2sc3nc(C)c(Cl)c(C)c3c2N)cc1	-	2.5µM	-	-	-	-
CCS(=O)(=O)c1ncc(Cl)c(C(=O)NCc2ccc(OC)cc2)n1	?	-	-	-	?	-
Cc1ccc(Cc2nc3ccccc3nc2SCC(=O)NCCC(C)C)cc1	-	-	-	-	-	-
Cc1cccc(NS(=O)(=O)c2ccc3c(c2)CCN3C(=O)C2CCC2)c1	-	-	-	-	20µM	-
Cc1cccc(NC(=O)CSc2nnc(-c3cccs3)o2)c1	-	25µM	-	-	-	-
C[C@@H](Cc1cc2c(c(C(N)=O)c1)N(CCCO)CC2)NCCOc1ccccc1OCC(F)(F)F	.	-	.	.	-	.
Cc1cccc(N(C)C(=O)CCNS(=O)(=O)c2ccc3c(c2)CCN3C(=O)C2CC2)c1	-	?	-	70.7	-	-
CSc1nc2c([nH]c3ccccc32)c(=O)n1-c1ccc(F)cc1	-	-	-	?	-	-
COC(=O)C=CC(=O)OC	.	-	.	.	?	.
C#CC(C)(CC)OC(=O)c1ccccc1C(=O)O (stereo not drawn)	.	-	.	-	-	.
COc1cccc(CNC(=O)CN(c2ccc(C(C)C)cc2)S(=O)(=O)c2c(C)n[nH]c2C)c1	-	-	-	71	-	-

Screening results deposited in PubChem by National Center for Advancing Translational Sciences (NCATS).
